The assay has as its target T1, ETS1 (UniProt P14921).
T1 sequence: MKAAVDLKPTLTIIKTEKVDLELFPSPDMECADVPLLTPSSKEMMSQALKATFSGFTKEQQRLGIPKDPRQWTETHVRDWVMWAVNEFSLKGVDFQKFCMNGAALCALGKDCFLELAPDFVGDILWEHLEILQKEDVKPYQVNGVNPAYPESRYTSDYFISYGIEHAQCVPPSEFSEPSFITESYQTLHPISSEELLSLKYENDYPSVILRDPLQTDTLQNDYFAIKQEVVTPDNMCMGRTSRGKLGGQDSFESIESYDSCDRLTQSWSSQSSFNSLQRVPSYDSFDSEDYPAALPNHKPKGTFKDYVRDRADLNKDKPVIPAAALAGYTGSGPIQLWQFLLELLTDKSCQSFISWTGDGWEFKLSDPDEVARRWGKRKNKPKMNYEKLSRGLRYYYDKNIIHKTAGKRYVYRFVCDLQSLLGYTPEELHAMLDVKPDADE
As to the kind of experiment: ETS1 binding intensity (PBM fluorescence), ETS1 alone (arbitrary fluorescence units); higher = stronger binding. To be noted: ETS1 concentration 1 nM; RUNX1 concentration 0 nM. On the procedure:
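Cooperative genomic-context PBM: 36-bp genomic probes with neighbouring ETS1 and RUNX1 sites, double-stranded on Agilent 4x180k arrays. Full-length recombinant human ETS1 (1 nM) was incubated alone or with RUNX1 (25 nM) and detected with anti-ETS1 antibody plus Alexa488 secondary. Value is the median fluorescence intensity over 4 replicate spots; the ETS1+RUNX1 data were normalised to the ETS1-only data using probes without RUNX1 sites. The 36-bp variable region sits on the array probe with constant linker/primer flanks that are not printed.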
Consider CAGGGTGTCGGCTTCCGGCGGTTGCCCACTTTCGGC, for which the ETS1 binding intensity was determined as 1100. As for CTCCCCCCACGACTTCCCTCTGTGGCCCCGGGCCGC, the ETS1 binding intensity is 677. Under CTTGCTCCCCACTTCCTACCACATTCAATGCCCGGA stands 523; under TATTCAGGCTTCCGGGTGATGTTTGTGGCCACCCGG, 3800; under TTAGCACATCCTGGGTACACAGACCACAGCCTCCTC, 367. ACAGGAAATGACTTAGGGAAAGTCCCAACCGCAATC came in with an ETS1 binding intensity of 2800.

As for ATTTCGCTGAAAACAGGAAACCACGAAGCCCAGATG, the ETS1 binding intensity amounted to 3270.

Regarding GTGTGAAGGAAGTGTGAGATCAAACCACAGCTGGGT, the ETS1 binding intensity came to 457. AGCGGGAGGAAGTGCTGCAGTAGCCACAGCAGCCTG yielded an ETS1 binding intensity of 534. For the sequence ACTACAGGAGGAAACTACAGCCTAAACCACATGCAA, the ETS1 binding intensity is 510. Sequence GCCGATGAGGAAGTGAGGGCCAACCACACTGCTCAG returned an ETS1 binding intensity of 544.

CCCAACCATTTCCGCCACACCTCCAACCCACTGCCG registered an ETS1 binding intensity of 647.

As to GCCGTGGGTACGACCGGAAGCCGCAGGTGGGTGAAG, the ETS1 binding intensity was determined as 18000. AGTCTCGTTTCCTGTGCGCTGTGGCCACCTGGCAGC registered an ETS1 binding intensity of 1110. In the case of GCCGGCGGCCGGAAGTCTATCCCGCAGAAGCGCAGC, the ETS1 binding intensity was found to be 9360. Sequence CTTCTGAGAGGAGGATGTGGTCAGATACCTACAAAT yielded an ETS1 binding intensity of 1030. Sequence GGGCAGCAGCAGACCGGAAACCACAGCCGACTAAGA had an ETS1 binding intensity of 10700. TGGGACGAGTGGGCGGAAACAGCCGCAGGTCTCTCT had an ETS1 binding intensity of 1990.

GCATTGTGCTTCCGCTCGGGGAAAGACCGCTTACGG had an ETS1 binding intensity of 789. Take CGGTGGCTTCCGGCCCATGGCGGTGGTTGGTGACTC: the ETS1 binding intensity was found to be 807. Turning to CCCTCATCTTCCTGCTTCAGGCAGCTGTGGTTTACC, the ETS1 binding intensity turned out to be 420. Consider TGGTGTGACCAGGATGTGAACCGCGGCAAGCTGCCT, for which the ETS1 binding intensity was found to be 995.

As to GCAAGGTGGAGAGGAGGATGTGGCTTACCAGCAATT, the ETS1 binding intensity turned out to be 1280. Sequence AACAAACCGGATGGGGTTGCCACCCGCAATCTTGTC returned an ETS1 binding intensity of 2030. Take GCAAGGCAACAGGAAATTGTGGGGAAATTTTAAAAA: the ETS1 binding intensity is 3930. TGTTTACTTCCTGGAGGCACTTTGGTTTTTCTTTCT: the ETS1 binding intensity is 490. TTCTCATCCGGCCGGCTTGCTTTCCCCTGCGGTCGT yielded an ETS1 binding intensity of 394. The sequence GTAAAAGAGGAAGTAACACCTCCTTGCGGTTGAGAC yielded an ETS1 binding intensity of 1450. CAGCTGCTGACAGGAAAACCACAGTGGAAGGGGAAG displayed an ETS1 binding intensity of 848. Under TGTCGTACATTTCCGCCTTGTGGGCACAATCTGATT stands 965. As for CTTAGCGGAAGAGGCGTGACCCAGGCGTACCGCAGG, the ETS1 binding intensity was determined as 497.

For the sequence AGCGCCCCATCCCGCGGATGTGGTAAAGCTTCGCGC, the ETS1 binding intensity was found to be 658.

For the sequence TACTACTTACCAGCAGGATGTGGTCCCTGCCCACTG, the ETS1 binding intensity is 3230. Turning to ACCCAGGAGGCGGAAGTTGTGGTGAGCCGAGATCGC, the ETS1 binding intensity was found to be 4020. The sequence CCTGCTGCTTCCGCCCGGAGTTGTTGTGGGCTCCAG registered an ETS1 binding intensity of 643. In turn, TTTTTTCCGCCTGTAGGGTCACATTGTGGTTGATTG came in with an ETS1 binding intensity of 446. In turn, TCCCGAGAGCCGGAAGCAGCCGCAGGCCCCGCCACA returned an ETS1 binding intensity of 3950. Under CCATATCTGGCTTCCTAAGGAGGAACCACAAACCGT stands 375; under AGGCTCATTTCCTGTTTTCATGTGGTTTAGAGAAAA, 2630.

GCAGTCAGAAGGTGCGGATGCGGTAAGGTATGCGCT came in with an ETS1 binding intensity of 1130.

Values taken from the supplement of paper PMC10681739.
